# In PubChem BioAssay (NCATS):
# Values joined by “and” are separate entries in the source; they are usually repeats but may differ in a detail not shown here. Identical values can stand only once. Records with an inconclusive call do not appear. Active and inactive are the calls of the source. Unless noted, calls come from the whole dose curve; as a rule, active = well fitted curve in the direction sought with a large enough effect; inconclusive = small, poorly fitted or top-dose-only effect, or another doubt; inactive = no such curve, though single readings can be large; an effect the other way counts as inactive or inconclusive.
# Experiments:
# [1] = biological target: Alpha-galactosidase A (Homo sapiens) (UniProt P06280); assay: Counterscreen for Glucocerebrosidase Inhibitors: qHTS Assay for Human alpha-Galactosidase at pH 4.5 (AID 992); note: 0% is about no effect
# Method in brief: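 Enzyme at 2 nM final was combined with compound (0.7 nM to 77 uM) and 80 uM 4-methylumbelliferyl alpha-D-galactopyranoside in 50 mM citric acid, 0.005% Tween-20, pH 4.5. After 20 min at room temperature, fluorescence was read (Ex 365/Em 440 nm); AC50 came from Hill fits.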
# [2] = biological target: alpha-glucosidase (Oryza sativa, rice) (UniProt Q653V4); assay: Counterscreen for Glucocerebrosidase Inhibitors: qHTS Assay for Rice alpha-Glucosidase at pH 5.0 (AID 997);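 note: 0% = full activity with enzyme and -100% = basal without enzyme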
# Method in brief: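 Rice alpha-glucosidase (4 nM final) with 400 uM 4-methylumbelliferyl-alpha-D-glucopyranoside in citrate buffer pH 5.0, 20 min at room temperature, stopped at pH 10; fluorescence 365/440 nm, compounds 0.7 nM–77 uM, AC50 from Hill fits.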
# [3] = qHTS Assay for Lipid Storage Modulators (AID 1519; calls by dose curve; for activity change, negative = inhibition: % is set by controls: 0 for no effect and ±100 for the full control effect); details: Drosophila S3 cells, BODIPY lipid droplet/cell ratio, laser cytometry, cells loaded with oleic acid
# Method in brief: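 Cells seeded at 5,000 per well were treated with compounds over a concentration series and loaded with oleic acid (400 uM, as added). Lipid droplet fluorescence (488 nm excitation, 500-530 nm channel) was read by laser-scanning cytometry and normalized to 20 uM Triacsin C.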
# [4] = biological target: DNA repair nuclease/redox regulator APEX1 (Homo sapiens) (UniProt P27695); assay: qHTS Validation Assay for Inhibitors of the Human Apurinic/apyrimidinic Endonuclease 1 (APE1) (AID 1705;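 note: TAMRA fluorescence gain over two minutes as APE1 cuts a quenched THF abasic duplex; % is set by controls: 0 for no effect and ±100 for the full control effect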)
# Method in brief: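 qHTS, 1536-well. APE1 + cpd 15 min RT → 50 nM TAMRA/BHQ-2 THF-abasic dsDNA substrate → kinetic fluorescence, 3 reads/60 s; delta(read3−read1) = reaction progress. No-enzyme buffer = negative control.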
# [5] = Counterscreen for APE1 Inhibitors: Fluorescent Dye Displacement Validation Assay (AID 1707);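 note: plate controls were ThO with dsDNA and no compound for no effect and ThO without dsDNA for full effect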
# Method in brief: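 Thiazole Orange displacement from dsDNA: 250 nM ThO with 50 nM TAMRA-labelled abasic-site (tetrahydrofuran) duplex in 50 mM Tris-HCl pH7.5, 50mM NaCl, 2 mM MgCl2, 0.01% Tween-20. Loss of endpoint fluorescence (ex 480 nm, em 540 nm) flags DNA binders.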
# [6] = biological target: Endonuclease 4 (Escherichia coli (strain K12)) (UniProt P0A6C1); assay: Counterscreen for APE1 Inhibitors: qHTS Validation Assay for Inhibitors of Endonuclease IV (AID 1708); note: % is set by controls: 0 for no effect and ±100 for the full control effect
# Method in brief: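 Enzymatic AP-site incision assay using a double-stranded THF substrate labelled with TAMRA and BHQ-2; released fluorescence signals activity. Enzyme 2 nM, substrate 50 nM, 15 min compound preincubation.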
# [7] = qHTS for differential inhibitors of proliferation of Plasmodium falciparum line 7G8 (AID 1815);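 note: parasite growth measured after three days of incubation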; note: potency is the fitted concentration of half-maximal effect;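 for activity change, negative = inhibition: plate controls were vehicle wells for no effect and reference inhibitor wells for full effect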
# [8] = qHTS for differential inhibitors of proliferation of Plasmodium falciparum line GB4 (AID 1816); details: Potency: Plasmodium falciparum GB4 proliferation inhibition;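 note: potency is the fitted concentration of half-maximal effect; parasite growth measured after 72 h incubation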
# [9] = qHTS for differential inhibitors of proliferation of Plasmodium falciparum line 3D7 (AID 1876); note: potency is the fitted concentration of half-maximal effect
# [10] = Cell Viability - LYMP1-002 - Assay at 24 hr (AID 993); note: potency is the fitted concentration of half-maximal effect
# Method in brief: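 qHTS, LYMP1-002 lymphoblastoid, 24 h cpd, 37 C, CellTiter-Glo ATP luminescence; AC50 via Hill eq.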
# [11] = Cell Viability - LYMP2-010 (AID 981);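 note: cells exposed to compound for 24 hours at 37 °C; nearly all actives have a fitted effect of over 55% in size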; note: potency is the fitted concentration of half-maximal effect
# Method in brief: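 Acute toxicity is scored as a concentration-dependent loss of cellular ATP in human lymphoblastoid cells after 24 hr compound exposure in complete medium. Tetraoctylammonium bromide is the positive control.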
# [12] = Cell Viability - LYMP2-014 (AID 983);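 note: cells exposed to compound for 24 h at 37 °C; plate controls were DMSO only for no effect and 92 µM tetraoctylammonium bromide for full effect; nearly all actives have a fitted effect of over 50% in size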
# Method in brief: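 Decrease in intracellular ATP after 24 hr treatment at 37 C, measured by luciferase luminescence, indicated cytotoxicity. Concentration-response data were fitted with the standard Hill equation to give AC50.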
# [13] = Cell Viability - LYMP2-016 (AID 984);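 note: cells exposed to compound for 24 hours at 37 °C; nearly all actives have a fitted effect of over 55% in size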; note: potency is the fitted concentration of half-maximal effect
# Method in brief: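 Cells were seeded at 2500 per well and rested 5 hr before a 24 hr compound exposure at 37 C. Viability was then gauged as cellular ATP by luciferase luminescence, with AC50 values fitted to the Hill equation.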
# [14] = Cell Viability - LYMP2-018 (AID 985); note: nearly all actives have a fitted effect of over 50% in size; note: potency is the fitted concentration of half-maximal effect
# Method in brief: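 Acute cytotoxicity is scored as a concentration-dependent drop in intracellular ATP after 24 hr exposure of the lymphoblastoid line in complete culture medium, measured by luciferase luminescence. Potency is expressed as AC50 from Hill modelling.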
# [15] = Cell Viability - LYMP2-020 (AID 986);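 note: cells exposed to compound for 24 h at 37 °C; nearly all actives have a fitted effect of over 55% in size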; note: potency is the fitted concentration of half-maximal effect
# Method in brief: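 Acute cytotoxicity in a human lymphoblastoid line is scored as a concentration-dependent fall in cellular ATP after 24 hr at 37 C in complete medium. The positive control is tetraoctylammonium bromide, and potency is given as Hill-fit AC50.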
# [16] = Cell Viability - LYMP2-022 (AID 987); note: nearly all actives have a fitted effect of over 55% in size; note: potency is the fitted concentration of half-maximal effect
# Method in brief: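 Acute toxicity in a human lymphoblastoid line is scored as decreased intracellular ATP after 24 hr compound treatment at 37 C. ATP is measured by CellTiter-Glo luminescence; curves are fitted with the Hill equation to give AC50.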
# [17] = Cell Viability - LYMP2-024 (AID 988);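 note: plate controls were DMSO only for no effect and 92 µM tetraoctylammonium bromide for full effect; nearly all actives have a fitted effect of over 60% in size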
# Method in brief: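 Acute toxicity is measured as concentration-dependent loss of intracellular ATP in a human lymphoblastoid line treated 24 hours at 37 C. Luciferase luminescence quantifies ATP; AC50 values come from standard Hill-equation modelling.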
# [18] = Cell Viability - LYMP2-026 (AID 989);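 note: cells exposed to compound for 24 h at 37 °C; nearly all actives have a fitted effect of over 50% in size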; note: potency is the fitted concentration of half-maximal effect
# Method in brief: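 Concentration-dependent loss of intracellular ATP in human lymphoblastoid cells after 24 hr at 37 C, quantified by luciferase luminescence. AC50 derived from standard Hill equation.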
# [19] = Cell Viability - LYMP1-002 - Assay at 40 hr (AID 994); note: nearly all actives have a fitted effect of over 60% in size; note: potency is the fitted concentration of half-maximal effect
# Method in brief: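 Viability in the human lymphoblastoid line was measured as intracellular ATP via CellTiter-Glo after 40 hr compound exposure. Tetraoctylammonium bromide served as positive control.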
# [20] = measured here: cell count channel max response
# [21] = measured here: lipid channel max response
# DNA repair nuclease/redox regulator APEX1 (Homo sapiens), sequence (P27695 whole entry, looked up): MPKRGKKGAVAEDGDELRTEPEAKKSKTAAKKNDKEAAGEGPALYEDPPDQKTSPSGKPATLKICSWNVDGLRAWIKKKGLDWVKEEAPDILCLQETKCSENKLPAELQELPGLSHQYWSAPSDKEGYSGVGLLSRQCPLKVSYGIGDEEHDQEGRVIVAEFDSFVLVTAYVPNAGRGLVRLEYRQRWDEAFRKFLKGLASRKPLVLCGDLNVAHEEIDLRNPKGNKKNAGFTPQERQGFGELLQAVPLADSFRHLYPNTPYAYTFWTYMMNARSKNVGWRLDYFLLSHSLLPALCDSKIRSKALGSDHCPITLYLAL
# Alpha-galactosidase A (Homo sapiens), sequence (P06280 whole entry, looked up): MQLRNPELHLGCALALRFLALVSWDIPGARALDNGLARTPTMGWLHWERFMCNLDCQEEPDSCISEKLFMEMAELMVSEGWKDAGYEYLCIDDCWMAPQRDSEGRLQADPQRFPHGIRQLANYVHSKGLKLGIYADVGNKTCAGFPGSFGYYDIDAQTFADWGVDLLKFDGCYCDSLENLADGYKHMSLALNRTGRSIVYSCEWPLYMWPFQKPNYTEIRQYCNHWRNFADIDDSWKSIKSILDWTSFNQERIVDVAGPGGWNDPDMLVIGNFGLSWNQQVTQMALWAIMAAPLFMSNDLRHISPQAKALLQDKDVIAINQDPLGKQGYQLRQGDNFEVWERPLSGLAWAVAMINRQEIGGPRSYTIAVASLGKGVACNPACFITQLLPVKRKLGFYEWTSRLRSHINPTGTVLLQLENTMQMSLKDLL
compound,measurement,setting,value
NC1CCN(c2cccc(Cl)n2)CC1,outcome,[1],inactive
same,outcome,[2],inactive
same,"activity change, negative = inhibition",[3]; at 57.5 µM (top of the series),5.71% (inactive) and 0.974% (inactive)
same,max response,[3]; [20],-16.7% and 37.1%
same,max response,[3]; [21],-10.9% and 36.3%
same,Potency,[4],inactive
same,Potency,[5],inactive
same,Potency,[6],inactive
same,Potency,[7],inactive
same,Potency,[8],12.6 µM (active)
same,Potency,[9],inactive
CCn1cc(C(=O)O)c(=O)c2cnc(N3CCNCC3)nc21,"activity change, negative = inhibition",[3]; at 25.7 µM (top of the series),-2.05% (inactive)
same,"activity change, negative = inhibition",[3]; at 57.5 µM (top of the series),0.203% (inactive)
same,max response,[3]; [20],0.27% and 20.9%
same,max response,[3]; [21],-1.56% and 23.6%
CCCCN(CCCC)CCCOC(=O)c1ccc(N)cc1,"activity change, negative = inhibition",[3]; at 25.7 µM (top of the series),-3.3% (inactive)
same,"activity change, negative = inhibition",[3]; at 57.5 µM (top of the series),6.89% (inactive)
same,max response,[3]; [20],-6.51% and -0.907%
same,max response,[3]; [21],-7.52% and 11.8%
CN(C)CCC=C1c2ccccc2CCc2ccccc21,outcome,[1],inactive
same,Potency,[10],inactive
same,outcome,[2],inactive
same,"activity change, negative = inhibition",[3]; at 25.7 µM (top of the series),-5.26% (inactive)
same,"activity change, negative = inhibition",[3]; at 57.5 µM (top of the series),-0.124% (inactive) and 0.255% (inactive)
same,max response,[3]; [20],-13.5% and 9.92% and -13.3%
same,max response,[3]; [21],-18.6% and 12.5% and -14.8%
same,Potency,[4],inactive
same,Potency,[5],inactive
Nc1ccc(S(=O)(=O)Nc2ccc(Cl)nn2)cc1,"activity change, negative = inhibition",[3]; at 25.7 µM (top of the series),0.129% (inactive)
same,"activity change, negative = inhibition",[3]; at 57.5 µM (top of the series),9.01% (inactive)
same,max response,[3]; [20],5.02% and 19.5%
same,max response,[3]; [21],5.1% and 34.7%
Cc1cc(CC(=O)O)n(C)c1C(=O)c1ccc(Cl)cc1,Potency,[11],inactive
same,outcome,[12],inactive
same,Potency,[13],inactive
same,Potency,[14],inactive
same,Potency,[15],inactive
same,Potency,[16],inactive
same,outcome,[17],inactive
same,Potency,[18],inactive
same,Potency,[10],inactive
same,Potency,[19],inactive
same,"activity change, negative = inhibition",[3]; at 25.7 µM (top of the series),-0.167% (inactive)
same,"activity change, negative = inhibition",[3]; at 57.5 µM (top of the series),7.69% (inactive)
same,max response,[3]; [20],-0.357% and 17.9%
same,max response,[3]; [21],0.164% and 28.7%
NS(=O)(=O)c1cc2c(cc1C(F)(F)F)NC(Cc1ccccc1)NS2(=O)=O (stereo not given),"activity change, negative = inhibition",[3]; at 57.5 µM (top of the series),2.56% (inactive)
same,max response,[3]; [20],6.37%
same,max response,[3]; [21],10.5%
Nc1ccc(S(=O)(=O)NC(=O)c2ccccc2)cc1,"activity change, negative = inhibition",[3]; at 25.7 µM (top of the series),2.01% (inactive)
same,"activity change, negative = inhibition",[3]; at 57.5 µM (top of the series),8.83% (inactive)
same,max response,[3]; [20],-14.6% and 20.6%
same,max response,[3]; [21],-13.2% and 26.2%
CSc1ccc2c(c1)C(N1CCN(C)CC1)Cc1ccccc1S2 (stereo not given),"activity change, negative = inhibition",[3]; at 57.5 µM (top of the series),1.28% (inactive) and 0.609% (inactive)
same,max response,[3]; [20],9.1% and -20.8%
same,max response,[3]; [21],12.4% and -19.6%
same,Potency,[4],inactive
same,Potency,[5],inactive
same,Potency,[7],6.31 µM (active)
same,Potency,[8],11.2 µM (active)
same,Potency,[9],8.91 µM (active)
Cc1c(O)cccc1C(=O)N[C@@H](CSc1ccccc1)[C@H](O)CN1C[C@H]2CCCC[C@H]2C[C@H]1C(=O)NC(C)(C)C,Potency,[11],50.1 µM (active)
same,Potency,[13],50.1 µM (active)
same,Potency,[14],50.1 µM (active)
same,Potency,[15],50.1 µM (active)
same,Potency,[16],39.8 µM (active)
same,Potency,[18],50.1 µM (active)
same,Potency,[10],39.8 µM (active)
same,Potency,[19],31.6 µM (active)
CNC(=O)Oc1ccc2c(c1)[C@]1(C)CCN(C)[C@@H]1N2C,Potency,[4],inactive
same,Potency,[5],inactive
same,Potency,[6],inactive
O=C1c2c(O)cccc2Cc2cccc(O)c21,Potency,[11],inactive
same,outcome,[12],inactive
same,Potency,[13],inactive
same,Potency,[14],inactive
same,Potency,[15],inactive
same,Potency,[16],inactive
same,outcome,[17],inactive
same,Potency,[18],inactive
same,Potency,[10],inactive
same,Potency,[19],inactive
same,"activity change, negative = inhibition",[3]; at 57.5 µM (top of the series),2.53% (inactive)
same,max response,[3]; [20],14.4%
same,max response,[3]; [21],20.2%
